10 compounds from paper PMC5540273 (PLoS ONE, 2017) can be followed below.

Among the test systems are RIOK1; RIOK2; RIOK3; RIPK1; RIPK2; RIPK4; RIPK5; ROCK1; ROCK2; ROS1.
Holding throughout (conditions): concentration: 1 μM, replicates: in singlicate; n = 1
Assay [1] deals with RPS6KA4(Kin.Dom.1-N-terminal).
For assay [2], the system named is RPS6KA4(Kin.Dom.2-C-terminal).
Assay [3] concerns RPS6KA5(Kin.Dom.1-N-terminal).
The subject of assay [4] is RPS6KA5(Kin.Dom.2-C-terminal).
Assay [5] has as its system T1, RSK1(Kin.Dom.1-N-terminal).
T1 construct: gene RPS6KA1

Assay [6] concerns T2, RSK1(Kin.Dom.2-C-terminal).
T2 construct: gene RPS6KA1

In assay [7] the test system is T3, RSK2(Kin.Dom.1-N-terminal).
T3 construct: gene RPS6KA3

In assay [8] the test system is T4, RSK2(Kin.Dom.2-C-terminal).
T4 construct: gene RPS6KA3

Assay [9] relates to T5, RSK3(Kin.Dom.1-N-terminal).
T5 construct: gene RPS6KA2

Assay [10] concerns T6, RSK3(Kin.Dom.2-C-terminal).
T6 construct: gene RPS6KA2
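Also: KINOMEscan kinase panel screen.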

`CCNc1nccc(-c2c(-c3ccc(F)cc3)ncn2C2CCN(C)CC2)n1`: the “%Inh” value amounted to 10% in the assay on RIOK1; 0% in the assay on RIOK2; 29% in the assay on RIOK3; 8% with RIPK1; 36% with RIPK2; 0% with RIPK4. For the same compound, the “%Inh” value (with RIPK5; in the assay on ROCK1; in the assay on ROCK2; in the assay on ROS1; in assay [1]; in assay [2]) was 0% each time. Moreover, the “%Inh” value was 0% in assay [3]; 8% in assay [4]; 5% in assay [5]; 50% in assay [6]; 9% in assay [7]; 15% in [8]. Besides, the “%Inh” value in assay [9] was found to be 6%; in [10], 10%.
Take `CCn1cnc2c(NCc3ccccc3)ncnc21` [SKF-96418]: the “%Inh” value came to 0% in the assay with RIOK1; 0% in the assay with RIOK2; 0% in the assay with RIOK3; 0% with RIPK1; 0% in the assay on RIPK2; 13% in the assay on RIPK4. The “%Inh” value in the assay on RIPK5 is 28%; in the assay with ROCK1, 56%; in the assay on ROCK2 it was 16%; in the assay with ROS1, 0%; in [1], 13%; in assay [2] it was 0%. Besides, the “%Inh” value is on record as 11% in assay [3]; 0% in assay [4]; 0% in assay [5]; 0% in assay [6]; 30% in assay [7]; 0% in assay [8]. Besides, the “%Inh” value in assay [9] and in assay [10] was 0% throughout.
For the compound `Cc1ccc(NC(=O)c2ccc(Cl)c(Cl)c2)cc1-c1ccc(C(=O)Nc2ccncc2)cc1` [GSK1398460], the “%Inh” value is 50% in the assay on RIOK1; 0% in the assay on RIOK2; 53% with RIOK3; 23% with RIPK1; 11% in the assay with RIPK2; 6% with RIPK4. The “%Inh” value was determined as 4% in the assay with RIPK5; 0% in the assay on ROCK1; 0% with ROCK2; 20% in the assay with ROS1; 25% in assay [1]; 0% in assay [2]. For the same compound, the “%Inh” value is 15% in [3]; 0% in assay [4]; 24% in [5]; 2% in [6]; 0% in assay [7]; 22% in assay [8]. In addition, the “%Inh” value in [9] was 7%; in assay [10] it was 9%.
`Nc1ncc(-c2cn[nH]c2)c2scc(-c3ccc4c(c3)CCN4C(=O)Cc3ccccc3)c12` [GSK2593067]: the “%Inh” value is on record as 75% in the assay on RIOK1; 86% with RIOK2; 57% in the assay on RIOK3; 100% with RIPK1; 94.6% in the assay with RIPK2; 0% in the assay on RIPK4. Besides, the “%Inh” value in the assay with RIPK5 amounted to 10%; in the assay on ROCK1, 41%; in the assay with ROCK2, 36%; with ROS1, 9%; in [1] it was 37%; in assay [2] it was 0%. In addition, the “%Inh” value was 24% in assay [3]; 0% in [4]; 22% in assay [5]; 2% in [6]; 0% in assay [7]; 2% in assay [8]. Also, the “%Inh” value in assay [9] was found to be 31%; in [10], 0%.
For `COc1ccc(C)c(Nc2ccnc(Nc3ccc(-c4cnc[nH]4)cc3)n2)c1.Cl` [GW784041], the “%Inh” value is recorded as 36% with RIOK1; 6% in the assay with RIOK2; 34% in the assay on RIOK3; 13% with RIPK1; 100% in the assay with RIPK2; 0% in the assay on RIPK4. Moreover, the “%Inh” value is on record as 0% with RIPK5; 0% in the assay on ROCK1; 0% in the assay with ROCK2; 3% with ROS1; 26% in assay [1]; 5% in assay [2]. The “%Inh” value in [3] came to 8%; in assay [4], 10%; in [5] it was 0%; in assay [6], 1%; in assay [7] it was 0%; in [8], 3%. Moreover, the results for the “%Inh” value in assay [9] and in assay [10] were 1% and 6%, respectively.
On to `CSc1ccc(NC2=C(c3ccc(Cl)cc3)C(=O)NC2=O)cc1` [SB-317658], for which the “%Inh” value with RIOK1 came to 3%; in the assay on RIOK2, 0%; in the assay on RIOK3 it was 20%; in the assay on RIPK1, 0%; in the assay on RIPK2 it was 0%; with RIPK4 it was 16%. Also, the “%Inh” value with RIPK5 is 7%; with ROCK1 it was 38%; in the assay with ROCK2 it was 0%; in the assay with ROS1, 3%; in assay [1], 28%; in assay [2], 0%. Further, the “%Inh” value in assay [3] is recorded as 2%; in assay [4] it was 30%; in assay [5] it was 6%; in assay [6], 0%; in assay [7], 11%; in assay [8] it was 0%. The “%Inh” value in [9] and in [10] was 0% throughout.
With `Cl.N#CCc1ccc(Nc2nccc(Nc3ccc(Oc4ccccc4)cc3)n2)cc1` [GW639905], the “%Inh” value is 21% in the assay with RIOK1; 23% in the assay on RIOK2; 0% with RIOK3; 0% with RIPK1; 96.1% in the assay with RIPK2; 0% with RIPK4. Also, the “%Inh” value in the assay on RIPK5 came to 17%; in the assay on ROCK1, 31%; in the assay with ROCK2 it was 34%; with ROS1 it was 0%; in assay [1], 0%; in assay [2], 0%. In addition, the “%Inh” value in assay [3] was 0%; in assay [4], 0%; in assay [5], 1%; in assay [6], 0%; in assay [7], 0%; in [8], 16%. Moreover, the “%Inh” value was determined as 4% in assay [9] and 0% in assay [10].
As for `CN(c1ccc(F)c(NC(=O)c2cccc(OC(C)(C)C#N)c2Cl)c1)c1ccc2nc(NC(=O)C3CC3)sc2n1`, the “%Inh” value with RIOK1 was found to be 0%; with RIOK2, 71%; with RIOK3, 27%; in the assay with RIPK1, 0%; with RIPK2 it was 36%; in the assay on RIPK4, 2%. In addition, the “%Inh” value (with RIPK5; with ROCK1; in the assay with ROCK2; with ROS1; in [1]; in assay [2]) was 0% each time. In addition, the “%Inh” value is 11% in assay [3]; 6% in assay [4]; 0% in assay [5]; 1% in assay [6]; 0% in assay [7]; 59% in [8]. Moreover, the “%Inh” value in assay [9] and in assay [10] was 0% throughout.
As for `Cn1cc(-c2ccc3c(c2)CCN3C(=O)Cc2cc(F)cc(C(F)(F)F)c2)c2c(N)ncnc21` [GSK2635225], the “%Inh” value in the assay with RIOK1 was determined as 21%; with RIOK2, 2%; in the assay on RIOK3 it was 26%; in the assay on RIPK1, 100%; in the assay with RIPK2, 59%; in the assay on RIPK4, 0%. The “%Inh” value in the assay on RIPK5 was 0%; in the assay with ROCK1, 3%; in the assay with ROCK2, 6%; in the assay with ROS1, 29%; in assay [1], 0%; in assay [2], 0%. Also, the “%Inh” value in assay [3] worked out at 23%; in [4], 6%; in assay [5], 1%; in assay [6] it was 5%; in assay [7], 0%; in assay [8], 19%. Further, the “%Inh” value in assay [9] was 19%; in assay [10] it was 0%.
For `CCNC(=O)/C=C/c1n[nH]c2cc(Sc3ccccc3C(=O)NC)ccc12`, the “%Inh” value came out at 0% in the assay on RIOK1; 7% in the assay on RIOK2; 0% in the assay on RIOK3; 0% in the assay on RIPK1; 29% with RIPK2; 4% in the assay on RIPK4. Moreover, the “%Inh” value in the assay on RIPK5 came out at 18%; in the assay with ROCK1, 4%; in the assay with ROCK2 it was 1%; with ROS1, 33%; in [1], 8%; in [2], 21%. Also, the “%Inh” value stood at 4% in assay [3]; 0% in assay [4]; 24% in assay [5]; 15% in [6]; 8% in assay [7]; 0% in [8]. For the same compound, the “%Inh” value in [9] worked out at 8%; in assay [10] it was 34%.
